Source: PubChem BioAssay (Sanford-Burnham Center for Chemical Genomics)
Only a sample is shown.
TNAP inh Pi: inhibitors of human tissue-nonspecific alkaline phosphatase | P05186 | purified TNAP, pNPP, malachite green phosphate absorbance | inhibition, % at 20 µM | 21,000 tested, under 10 active | AID 614
TNAP inh pNP: blocks human TNAP p-nitrophenol release | inhibition, % at 20 µM | 21,000 tested, under 10 active | P05186 | purified TNAP, pNPP hydrolysis, absorbance 405 nm | AID 615;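 further: 0% = DMSO only wells and 100% = 1 mM levamisole wells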
An asterisk follows results filed as active.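 How the source made its calls: active means inhibition above 50% at the 20 µM single-dose screen; inactive means the rest.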

How did Cn1c(=O)c2c(nc(CN3CCC(C(N)=O)CC3)n2CCc2ccccc2)n(C)c1=O do in these assays?
TNAP inh Pi: -2; TNAP inh pNP: -11

How did COc1cccc(C2/C(=C(\O)c3ccc4c(c3)OCO4)C(=O)C(=O)N2CCN(C)C)c1OC (stereo not given) do in these assays?
TNAP inh Pi: 5; TNAP inh pNP: -1

Results for Cn1c[n+](C)cc1/C=N/O ?
TNAP inh Pi: 6; TNAP inh pNP: 0

What do the screens show for `Fc1ccc(-c2nnc(CN3CCC(c4nc5ccccc5s4)CC3)o2)cc1`?
TNAP inh Pi: 23; TNAP inh pNP: 7

How did CC(=O)NC(Cc1cnc[nH]1)C(=O)O (stereo not given) do in these assays?
TNAP inh Pi: 0; TNAP inh pNP: 0

How did CSc1ccc(C2C(C#N)=C(N)Oc3cc4c(cc32)OCO4)cc1 (stereo not given) do in these assays?
TNAP inh Pi: 9; TNAP inh pNP: -2

How did COc1ccccc1C(c1nnnn1CS(=O)(=O)c1ccc(C)cc1)N1CCSCC1 (stereo not given) do in these assays?
TNAP inh Pi: 9; TNAP inh pNP: 2

What do the screens show for `Cc1cnc(C(=O)Nc2ccc(F)c(F)c2)cn1`?
TNAP inh Pi: 8; TNAP inh pNP: -3

How did COc1ccccc1C1(O)CC2CCC(C1)N2S(=O)(=O)c1ccc(C(C)=O)cc1 (stereo not given) do in these assays?
TNAP inh Pi: 9; TNAP inh pNP: 4

What do the screens show for `CCCCC(=O)Nc1c(O)c2ccccc2[nH]c1=O`?
TNAP inh Pi: -2; TNAP inh pNP: -2

What do the screens show for `COc1ccc(-c2nnc(CSc3ncnc4sc5c(c34)CCC5)o2)cc1OC`?
TNAP inh Pi: 17; TNAP inh pNP: 1

Results for CCNC(=O)N1CCNC(=O)C1CC(=O)OC (stereo not given) ?
TNAP inh Pi: 2; TNAP inh pNP: -1
